# Screens from PubChem BioAssay.
# Sfp inh = qHTS Assay for Inhibitors of Bacillus subtilis Sfp phosphopantetheinyl transferase (PPTase); AID 1490, 2009; Biochemical Sfp PPTase activity, qHTS; 310,000 compounds, 3.5% hits; Potency, µM, hits mostly inhibitors; 4'-phosphopantetheinyl transferase ffp (Bacillus subtilis), Q9F4F7;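 also: the enzyme is Sfp with the accession as filed and its product quenches rhodamine fluorescence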
#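 Step 1, compound plus 15 nM Sfp-PPTase, 15 min, room temperature. Step 2, add rhodamine-CoA (5 uM) and BHQ-2-YbbR (12.5 uM). Step 3, read 525/598 nm fluorescence at 0 and 30 min.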
# G9a inh = qHTS Assay for Inhibitors of Histone Lysine Methyltransferase G9a | Histone-lysine N-methyltransferase EHMT2 (Homo sapiens), Q96KQ7 | 350,000 compounds, 8.8% hits | G9a H3K9 monomethylation, AlphaScreen, 2 h | Potency, µM (titrated, usually from 102 µM), most hits filed as inhibitors; also: nearly all actives have a fitted effect of over 75% in size
#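 Readings reflect AlphaScreen signal from monomethyl-H3K9 antibody detection. HMT at 20 nM; substrate b-H3K9 500 nM; cofactor SAM 20 uM; 2 h RT reaction; compounds tested as titrations in qHTS with 15 min preincubation.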
# HP1b chromo inh = HTS for Inhibitors of HP1-beta Chromodomain Interactions with Methylated Histone Tails | Chromobox protein homolog 1 (Homo sapiens), P83916 | AlphaScreen HP1-beta / biotin-H3K9me3 peptide binding | Potency, µM (doses to about 114 µM), hits mostly inhibitors | 390,000 compounds, 0.56% hits | AID 540317, 2011; also: nearly all actives have a fitted effect of over 70% in size
#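 Compound inhibition of the preformed complex between 50 nM HP1-beta and 50 nM biotinylated H3K9me3 peptide was read by AlphaScreen. Buffer was PBS pH 7.4 with 0.01% Tween-20. Incubations ran 30 min at room temperature, with 10 ug/mL donor/acceptor beads.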
# TDP1 block = qHTS Assay for Inhibitors of Tyrosyl-DNA Phosphodiesterase (TDP1) | AID 485290, 2010 | Potency, µM (top dose mostly 130 µM), most hits filed as inhibitors | Tyrosyl-DNA phosphodiesterase 1 (Homo sapiens), Q9NUW8 | recombinant TDP1, AlphaScreen DNA substrate cleavage | 350,000 compounds, 0.28% hits; also: nearly all actives have a fitted effect of over 40% in size
#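 Here, a 5' biotin and 3' phosphotyrosine-FITC DNA oligonucleotide reports Tdp1 activity: intact substrate bridges AlphaScreen beads, while cleavage leaves a 3' phosphate and drops signal. All incubations at room temperature.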
# BAZ2B block = qHTS Assay for Inhibitors of BAZ2B; 360,000 compounds, 4.4% hits; Potency, µM (top dose mostly 114 µM), hits mostly inhibitors; Bromodomain adjacent to zinc finger domain protein 2B (Homo sapiens), Q9UIF8; AlphaScreen BAZ2B-H3K14Ac peptide displacement; also: nearly all actives have a fitted effect of over 60% in size
#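 Inhibition is scored as reduced AlphaScreen emission. The BAZ2B/b-H3(5-23)K14Ac complex (50 nM each) in PBS pH 7.4, 0.01% Tween-20 meets compound (up to 110 uM) for 30 min at RT before bead addition.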
# JMJD2A Tudor inh = qHTS Assay for Inhibitors of JMJD2A-Tudor Domain. Lysine-specific demethylase 4A (Homo sapiens), O75164. AlphaScreen JMJD2A-Tudor / H3K4me3 peptide binding. Potency, µM (highest dose often 114 µM), hits mostly inhibitors. 390,000 compounds, 4.4% hits. AID 504339, 2011; also: nearly all actives have a fitted effect of over 50% in size
# Hits are given with their value; . = inactive; ? = inconclusive; / = not tested or not shown; [ ] = remark or other dose. In the library only some 12% were active in any assay of this set; here they are far more common. Calls follow the shape of the dose curve; as a rule, active = well fitted curve in the direction sought with a large enough effect; inconclusive = small, poorly fitted or top-dose-only effect, or another doubt; inactive = no such curve, though single readings can be large; an effect the other way counts as inactive or inconclusive.
SMILES,Sfp inh,G9a inh,HP1b chromo inh,TDP1 block,BAZ2B block,JMJD2A Tudor inh
CN(C)Cc1nc2ccccc2c(=O)n1Cc1nc(-c2cc3ccccc3o2)cs1,?,?,.,.,?,50.1µM
C/C(=N\NC(=S)Nc1ccccc1C)C1Cc2ccccc2C(=O)O1 (centres undefined),.,50.1µM,.,.,.,.
CC(C)n1nnc2cc(C(=O)O)ccc21,.,.,/,.,/,/
Cn1sccc1=O,/,1.78µM,.,/,.,.
Nc1c(-c2nc(-c3ccc4c(c3)OCO4)cs2)c2ccccn2c1C(=O)c1ccc(Cl)cc1,/,.,.,.,.,.
NS(=O)(=O)c1ccc(NCc2ccccc2OCc2ccc(F)cc2)cc1,.,?,.,.,56.2µM,.
Cc1ccc(NCC(=O)N/N=C/c2ccncc2)cc1,.,.,.,.,.,.
CN(C)CCCn1c(NC(=O)C2CCCCC2)nc2ccccc21,.,.,.,.,.,.
COC(=O)NC(/C=C/c1ccccc1)C(C(C)=O)C(=O)OC (centres undefined),.,/,/,.,/,/
Cc1ccc(CNC(=O)Cn2cc(C(=O)c3ccc(Cl)cc3)c(=O)c3ccc(C)nc32)cc1,/,.,.,.,.,.
COc1cccc(NC(=O)CCCn2nc(C)c3c(C)n(-c4ccccc4)nc3c2=O)c1,.,/,.,.,.,.
O=S(=O)(NCc1cccnc1)c1cccc2nsnc12,.,32µM,.,.,.,.
Nc1cc(N)nc(SCC(=O)NCc2ccco2)n1,.,.,.,.,?,.
COc1ccc(NCc2nc3ccccc3n2CCOc2ccccc2C)cc1,/,?,?,.,12.6µM,20µM
Cc1cc(C)nc(/N=C(\NC(=O)C(C)(C)C)Nc2ccc(F)cc2)n1,.,45µM,.,.,.,.
CCOCCCNC(=O)/C(C#N)=C/c1ccc(Cl)c([N+](=O)[O-])c1,.,?,?,.,.,.
O=C(CSc1nc2ccccc2s1)NC(=O)NCc1ccco1,.,45µM,.,.,?,?
O=c1cc(CO)oc(C(Nc2ccccn2)c2ccccc2Cl)c1O (centres undefined),50.1µM,1.12µM,?,.,?,28.2µM
O=C(c1cccc(-n2cccc2)c1)N1CCN(S(=O)(=O)c2ccccc2Br)CC1,/,44.7µM,.,.,.,.
C[C@@H]1[C@H](O)[C@@H](C)/C=C/C=C/C=C/C=C/C=C/C=C/C=C/[C@H](O[C@@H]2O[C@H](C)[C@@H](O)[C@H](N)[C@@H]2O)C[C@@H]2O[C@](O)(C[C@@H](O)C[C@@H](O)[C@H](O)CC[C@@H](O)C[C@@H](O)CC(=O)O[C@H]1C)C[C@H](O)[C@H]2C(=O)O,?,.,/,.,/,/
CC(C)CNC(=S)N(CCCO)Cc1cc2cc3c(cc2[nH]c1=O)OCO3,.,40µM,.,/,.,.
COc1cc(-c2nc(Cn3nnc(C(=O)Nc4ccccc4)c3C)c(C)o2)cc(OC)c1OC,/,?,?,.,.,?
COc1ccc(CNC2CCSc3ccccc32)cc1OC (centres undefined),.,10µM,?,/,50.1µM,8.91µM
